The values that follow come from the supplement of paper PMC13380429.

The subject of assay [1] is Vero E6 infected with SARS-CoV-2. The assay can be described thus: morphology score (similarity to uninfected cells); higher = more like uninfected cells. To be noted: 24 h.
Assay [2] shares this test system. The assay can be described thus: SARS-CoV-2 infection rate relative to infected DMSO; higher = more infection, active = 60 or less. As to conditions: 24 h.

Turning to `C[C@]12CC[C@H](O)C[C@H]1CC[C@@H]1[C@@H]2C[C@@H](O)[C@]2(C)[C@@H](C3=CC(=O)OC3)CC[C@]12O` [digoxigenin] (0.833333 µM), in assay [1], the morphology score is -0.000579. The SARS-CoV-2 infection rate in assay [2] is 99.5% (inactive).
For `N=C1CCCN1Cc1[nH]c(=O)[nH]c(=O)c1Cl` [tipiracil] (10 µM), in that order: -0.0802 and 106% (inactive).
For `CCOc1ccc(Cc2cc([C@]34OC[C@](CO)(O3)[C@@H](O)[C@H](O)[C@H]4O)ccc2Cl)cc1` [ertugliflozin] (10 µM), in that order: -0.0565 and 107% (inactive).
For `CC(C)Oc1ccc(Cc2ccc(NC3=NCCN3)cc2)cc1` (10 µM), in that order: 0.0823 and 100% (inactive).
Turning to `COc1ccccc1CC(=N)N1C[C@@H]2C(=O)CCC(c3ccccc3)(c3ccccc3)[C@@H]2C1` (10 µM), the morphology score in assay [1] is -0.184. The SARS-CoV-2 infection rate in assay [2] was 110% (inactive).
Regarding `CCOC(=O)[C@H](CCc1ccccc1)N[C@@H](C)C(=O)N1C(=O)N(C)C[C@H]1C(=O)O` [imidapril] (10 µM), the morphology score in assay [1] was -0.0373. In addition, the SARS-CoV-2 infection rate in assay [2] was 117% (inactive).
For `COc1cc(C(=O)NCC2(N(C)C)CCCC2)cc(OC)c1OCc1ccccc1` (10 µM) the same measures were 0.334 and 77.5% (inactive).
For `C[C@H](Nc1ncnc2[nH]cnc12)c1cc2ccc(F)cc2nc1-c1ccccn1` (10 µM) the same measures were 0.0578 and 114% (inactive).
For `CCCc1cc(=O)[nH]c(=S)[nH]1` [propylthiouracil] (10 µM), the morphology score in assay [1] worked out at 0.00376. Moreover, the SARS-CoV-2 infection rate in assay [2] was 104% (inactive).
For `O=C1O[C@H]([C@@H](O)CO)C(O)=C1O` (10 µM), in that order: 0.1 and 111% (inactive).
For `CNC[C@H](O)c1ccc(O)c(O)c1` [epinephrine] (10 µM) the same measures were 0.0378 and 104% (inactive).
On to `O=S(=O)(O)NC1CCCCC1` [cyclamic-acid] (10 µM), for which the morphology score in assay [1] is 0.146. The SARS-CoV-2 infection rate in assay [2] is 87.5% (inactive).
Turning to `O=C(Nc1cc(-c2ccccc2)nn1-c1ccccc1F)c1ccc([N+](=O)[O-])cc1` (10 µM), in assay [1], the morphology score stood at 0.233. In addition, the SARS-CoV-2 infection rate in assay [2] was 93.5% (inactive).
For the compound `O=C(Nc1ccc(Cl)nc1)c1ccc(Cl)cc1` (10 µM), in assay [1], the morphology score was 0.18. Further, in assay [2], the SARS-CoV-2 infection rate was 99.5% (inactive).
For `CCc1nc(C(N)=O)c(Nc2ccc(N3CCC(N4CCN(C)CC4)CC3)c(OC)c2)nc1NC1CCOCC1` [gilteritinib] (0.833333 µM) the same measures were 0.272 and 91.5% (inactive).
For `CCn1c(=O)c(-c2ccc(Cl)cc2Cl)cc2cnc(Nc3ccc(N4CCNCC4)c(F)c3)nc21` (0.833333 µM), in that order: 0.097 and 106% (inactive).
For `CC(=O)N[C@@H](CC(C)C)C(=O)O` [acetyl-l-leucine] (10 µM) the same measures were 0.134 and 94.5% (inactive).
On to `c1ccc2nc(C3=NCCN3)cnc2c1` (10 µM), for which the morphology score in assay [1] came out at 0.177. For the same compound, the SARS-CoV-2 infection rate in assay [2] was 93% (inactive).
For `CCN(CCO)CCCOc1ccc2c(Nc3cc(CC(=O)Nc4cccc(F)c4)[nH]n3)ncnc2c1` [barasertib-HQPA] (10 µM) the same measures were 0.0875 and 112% (inactive).
For `CCN(CC)CCOC(=O)C(c1ccccc1)c1ccccc1` [adiphenine] (10 µM), in that order: -0.106 and 110% (inactive).
For `Oc1cc2c(cc1O)C(c1ccccc1)CNCC2` (stereo not drawn) (10 µM) the same measures were -0.34 and 116% (inactive).
`O=c1ncccn1[C@@H]1O[C@H](CO)[C@@H](O)[C@H]1O` [zebularine] (10 µM) displayed a morphology score in assay [1] of 0.0754. In addition, the SARS-CoV-2 infection rate in assay [2] is 104% (inactive).
For `Cc1ccccc1NC(=O)Nc1ccc(CC(=O)N(C)[C@@H](CC(C)C)C(=O)NCC[C@H](NC(=O)[C@@H]2CCCN2S(=O)(=O)c2cc(Cl)cc(Cl)c2)C(=O)O)cc1` (10 µM) the same measures were 0.157 and 91% (inactive).
In assay [1], `CN1CCC2=C(C1)C(c1ccccc1)c1ccccc12` (stereo not drawn) [phenindamine] (10 µM) displayed a morphology score of -0.171. In addition, the SARS-CoV-2 infection rate in assay [2] is 112% (inactive).
For `CCOc1cc([C@@H](CS(C)(=O)=O)N2C(=O)c3cccc(NC(C)=O)c3C2=O)ccc1OC` [apremilast] (10 µM), in that order: 0.345 and 89% (inactive).
Regarding `C[C@H](c1ccc(F)cc1CCCC(=O)O)N(c1cc(F)ccc1F)S(=O)(=O)c1ccc(Cl)cc1` (10 µM), in assay [1], the morphology score is 0.0279. For the same compound, the SARS-CoV-2 infection rate in assay [2] was 112% (inactive).
In assay [1], `Cc1cccc(Nc2nc(-c3ccncc3)cs2)c1` (0.833333 µM) had a morphology score of 0.455. The SARS-CoV-2 infection rate in assay [2] was 61% (inactive).
Compound `NC(=O)Nc1cc(-c2cccc(F)c2)sc1C(=O)N[C@H]1CCCNC1` (0.833333 µM) had a morphology score in assay [1] of 0.11. In assay [2], the SARS-CoV-2 infection rate is 106% (inactive).
In assay [1], `O=C(N[C@@H](Cc1c[nH]c2ccccc12)C(=O)O)c1ccc(Cl)cc1` [benzotript] (10 µM) yielded a morphology score of -0.049. The SARS-CoV-2 infection rate in assay [2] was 104% (inactive).
